This note sets out measurements from PubChem BioAssay (NCI).

Test [1] can be described thus: NCI Yeast Anticancer Drug Screen. Data for the rad50 strain (AID 155).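 Also: 0% = growth of vehicle-only cultures of the same strain.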 The note with it: S. cerevisiae rad50 strain growth inhibition, stronger effect = higher value; at 50.0 µM unless noted. In short, it runs like this:
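Cells are treated with compound, grown, and their growth is then scored against vehicle-only cultures of the same repair-deficient yeast strain.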

A short description of test [2]: NCI Yeast Anticancer Drug Screen. Data for the mec2-1 strain (AID 157). Particulars: S. cerevisiae mec2-1 strain, stronger effect = higher value; at 50.0 µM unless noted. In short, it runs like this: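 Cells of the genetically defined mec2-1 yeast strain are incubated with test compound. Inhibition of growth is calculated against vehicle-treated controls.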
The nature of test [3]: NCI Yeast Anticancer Drug Screen. Data for the sgs1 mgt1 strain (AID 161).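 Also: 0% = growth of cultures given vehicle only.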 Particulars: S. cerevisiae sgs1 mgt1 strain, stronger effect = higher value; at 50.0 µM unless noted. In outline: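 Mutant yeast exposed to compound; growth scored against vehicle-only wells.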
Test [4] can be described thus: NCI Yeast Anticancer Drug Screen. Data for the cln2 rad14 strain (AID 165).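 Also: 0% = growth equal to vehicle treated cultures.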 Particulars: S. cerevisiae cln2 rad14 strain, stronger effect = higher value; at 50.0 µM unless noted. In short, it runs like this:
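The screen exposed genetically defined yeast (cln2 rad14) to test compounds and scored growth inhibition relative to vehicle-treated controls.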

Test [5] in a line: NCI Yeast Anticancer Drug Screen. Data for the bub3 strain (AID 167). Particulars: S. cerevisiae bub3 mutant strain, stronger effect = higher value; at 50.0 µM unless noted. In outline:
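Part of a panel of yeast mutants defective in DNA damage repair or cell cycle regulation. Each strain is grown with compound, and inhibition is calculated relative to solvent-treated cultures.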

Test [6] is described as follows: NCI Yeast Anticancer Drug Screen. Data for the mlh1 rad18 strain (AID 175). Particulars: S. cerevisiae mlh1 rad18 strain growth inhibition, stronger effect = higher value; at 50.0 µM unless noted. In outline:
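Compound-treated yeast growth, normalised to vehicle controls. Strain bears defined DNA repair mutations.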

Where “and” joins values, the source holds several entries; their conditions need not be identical. Identical values can stand only once. About 79,000 compounds went through this panel and 15% of them were active in at least one assay; those are over-represented in the sample as a whole. A number with no mark means an inactive call. Calls of active or inactive are those of the source. Rule as the data show it: active = growth inhibition above about 70%; inactive = the rest.

Turning to `CN1c2ccccc2C(=O)N2C(=O)CCC21C` (centres undefined), the growth inhibition in test [1] is -38.9%; in test [2], -15.4%; in test [3] it was -20.7%; in test [4] it was -14.2%; in test [5], -13.4%; in test [6], -11.1%.
With `CC12C(=C(C#N)C(=N)N1c1ccc(Cl)c(Cl)c1)C=C(O)CC2SCCS(=O)(=O)O` (centres undefined), the growth inhibition in test [1] was 13.2%; in test [2] it was 1.4%; in test [3], -1%; in test [4], 27.4%; in test [5] it was -11.4%; in test [6], 10.8%.
On to `CC(NC(C#N)CC12CC3CC(CC(C3)C1)C2)c1ccccc1` (centres undefined), for which the growth inhibition in test [1] was -11.8%; in test [2], -11.4%; in test [3] it was -11.6%; in test [4], 12.2%; in test [5] it was 6.75%; in test [6], -30.6%.
On to `C=C1C(=O)OC2C3[C@@]4(C)O[C@H]4[C@H]4O[C@@]34[C@](C)(O)CC(OC(C)=O)[C@@H]12` (some centres undefined), for which the growth inhibition is -16.4% in test [1]; -30.6% in test [2]; -7.3% in test [3]; -7.45% in test [4]; -24.4% in test [5]; -22.1% in test [6].
`[Cu+2].[NH-]CC(=O)NC(Cc1ccccc1)C(=O)O.[NH-]CC(=O)NC(Cc1ccccc1)C(=O)O` (centres undefined): the growth inhibition in test [1] is 30.9%; in test [2], 2.4%; in test [3] it was 10.6%; in test [4] it was 17.5%; in test [5] it was 0.9%; in test [6] it was 10.6%.
Regarding `O=C(O)CCc1[nH]c(I)nc1I`, the growth inhibition was 17.1% in test [1]; 14.3% in test [2]; 5.3% in test [3]; -0.7% in test [4]; -7.45% in test [5]; 29.5% in test [6].
Consider `O=C(/C=C/c1ccccc1)c1ccc(I)cc1`, for which the growth inhibition is 11.7% in test [1]; -1.25% in test [2]; 9.6% in test [3]; -8.2% in test [4]; 5.25% in test [5]; 1.5% in test [6].
As to `O=C(OCC(OC(=O)c1ccccc1)C(OC(=O)c1ccccc1)C(OC(=O)c1ccccc1)c1cnn(-c2ccccc2)n1)c1ccccc1` (centres undefined), the growth inhibition in test [1] is 0.55% and 30.4%; in test [2], 3.85% and 38.2%; in test [3], -6.45% and 58.4%; in test [4], -13.4% and 47.3%; in test [5], -0.85% and 42.1%; in test [6], 12.9% and 34.9%.
In the case of `NCC(=O)c1ccc2cc(Br)c3ccccc3c2c1`, the growth inhibition in test [1] is 5.7%; in test [2] it was 0.45%; in test [3], -1.2%; in test [4] it was 17.9%; in test [5] it was 12.4%; in test [6] it was 0.15%.
Turning to `Clc1cccc(C2SCc3nc4ccccc4n32)c1` (centres undefined), the growth inhibition in test [1] was 17%; in test [2] it was -3.95%; in test [3] it was 46.1%; in test [4], 15.3%; in test [5], 5.9%; in test [6], 32.1%.
In the case of `COc1cc2cnc3c4cc(OC(C)C)c(OC)cc4ccc3c2cc1OC`, the growth inhibition in test [1] was -10%; in test [2] it was -15.3%; in test [3], -20.1%; in test [4] it was 5.75%; in test [5], -5.3%; in test [6], -29.4%.
As for `NNC(=O)Oc1cccc2ccccc12`, the growth inhibition is 22.1% in test [1]; 19.3% in test [2]; 9.9% in test [3]; -4.4% in test [4]; 36.4% in test [5]; 42.5% in test [6].
Regarding `CCc1ccc2c(-c3ccccc3)c3c(-c4ccccc4)c4ccccc4c(-c4ccccc4)c3c(-c3ccccc3)c2c1`, the growth inhibition in test [1] is 16.6%; in test [2] it was 7.3%; in test [3], -5.8%; in test [4] it was -28.4%; in test [5], -8.15%; in test [6], 23.4%.
Turning to `O=C(Nc1ccc(Cl)cc1Cl)c1cc2nc3ccccc3c(=O)n2c2ccccc12`, the growth inhibition in test [1] was 29.6%; in test [2], 13.6%; in test [3] it was 12.1%; in test [4] it was 7.7%; in test [5], 17.3%; in test [6], 30.6%.
As to `C=CCC1(CN(C)C)CC/C(=C\c2cc(OC)c(OC)c(OC)c2)C1=O` (centres undefined), the growth inhibition is -8.7% in test [1]; -3.15% in test [2]; -26% in test [3]; -4.65% in test [4]; -9.85% in test [5]; 20.2% in test [6].
`COC1COCOC1C(OC)C1OCOCC1OC` (centres undefined): the growth inhibition in test [1] was -2.25%; in test [2] it was -12.2%; in test [3], -8.15%; in test [4], -46.3%; in test [5], -4.25%; in test [6], -2.8%.
As to `Cc1cccc(CO)c1NC(=O)NCCCl`, the growth inhibition is -0.4% in test [1]; -12.2% in test [2]; -4.55% in test [3]; -32.2% in test [4]; -17.9% in test [5]; 3.25% in test [6].
With `O=C(O)CCC(=O)CCC(=O)O`, the growth inhibition in test [1] was 13.7%; in test [2] it was -8.85%; in test [3], 3.6%; in test [4], 2%; in test [5] it was -14.6%; in test [6], 7.2%.
Turning to `CC1(C)COC(c2ccc3c(c2)OCO3)N1` (centres undefined), the growth inhibition in test [1] was 0.5%; in test [2] it was -8.45%; in test [3] it was -5.7%; in test [4], -19.6%; in test [5], -9.75%; in test [6], 0.6%.
For `CN(C)C[C@@H]1C2C=CC(C2)[C@@H]1CO` (some centres undefined), the growth inhibition in test [1] was -6.5%; in test [2], 4.55%; in test [3] it was -0.9%; in test [4] it was 4.95%; in test [5] it was 2.25%; in test [6], -10.6%.
As to `O=C(O)/C=C\C(=O)Nc1ccc2c(c1)Cc1cc(O)ccc1-2`, the growth inhibition is 7.95% in test [1]; 30.8% in test [2]; 17.8% in test [3]; 25.7% in test [4]; 21.9% in test [5]; -0.3% in test [6].
On to `CCOP(=O)(OCC)/C(=C\n1c(=S)[nH]c2cc(C)ccc21)C(=O)OC`, for which the growth inhibition in test [1] was -34.1%; in test [2], -27.7%; in test [3], 13.3%; in test [4], -4.4%; in test [5], -2.5%; in test [6] it was 31.3%.
On to `CCOC=Nc1ccc(-n2cnc3c(Cl)ncnc32)cc1C`, for which the growth inhibition in test [1] was 1.1%; in test [2], -4.45%; in test [3] it was -16.6%; in test [4] it was -6.2%; in test [5], -1%; in test [6], -17.2%.
On to `CC(=O)O[C@H]1[C@@H](OC(C)=O)C(C)(C)/C=C/[C@H](C)C(=O)[C@@]2(OC(C)=O)C[C@@](C)(OC(C)=O)[C@H](OC(C)=O)[C@@H]2[C@H]2OC(=O)CC[C@@]2(OC(=O)c2ccccc2)[C@@H]1OCC(C)C`, for which the growth inhibition in test [1] is 3.85%; in test [2], -2.15%; in test [3], -15.8%; in test [4] it was 36%; in test [5], -22.3%; in test [6], -0.15%.
Consider `CC1(C)OC2OC3C(Br)C(=O)OC3C2O1` (centres undefined), for which the growth inhibition in test [1] is 14.8%; in test [2] it was -8.45%; in test [3], 24.7%; in test [4], 9.65%; in test [5] it was 24.1%; in test [6], 26.2%.
As to `COc1ccccc1N=Nc1c(O)n(-c2ccccc2)c(=S)n(-c2ccccc2)c1=O`, the growth inhibition in test [1] was 36.2%; in test [2], -4.55%; in test [3], 26.8%; in test [4], -9.3%; in test [5], -2.85%; in test [6], 8.9%.
For `Cn1c2ccccc2c(=O)c2[nH]c3ccccc3c21`, the growth inhibition is 77.1% (active) in test [1]; 78.5% (active) in test [2]; 84.2% (active) in test [3]; 63.5% in test [4]; 83.3% (active) in test [5]; 76.8% (active) in test [6].
With `COC1OC(COC(c2ccccc2)(c2ccccc2)c2ccccc2)C(O)C(O)C1O` (centres undefined), the growth inhibition in test [1] is 40.7%; in test [2], 47%; in test [3], 42.6%; in test [4] it was 84.5% (active); in test [5] it was 38%; in test [6], 41.1%.
Turning to `Cc1cc(C)c(F)c(C)c1F`, the growth inhibition in test [1] is -7.95%; in test [2], -4.6%; in test [3] it was -5.45%; in test [4], -15.8%; in test [5], 5.9%; in test [6] it was -2.3%.
As for `CC1(C)COC2(CCCCC2)OC1`, the growth inhibition was 12.8% in test [1]; 4.4% in test [2]; -10.6% in test [3]; -30.1% in test [4]; -1.7% in test [5]; 8.95% in test [6].
Take `C=CCONC(=O)c1ccc(Cl)cc1`: the growth inhibition in test [1] is 0.5%; in test [2], 1.75%; in test [3], -4.2%; in test [4], -5.5%; in test [5], -19.2%; in test [6], 27.3%.
As for `CC(=O)Oc1ccc2c(c1)CCC2`, the growth inhibition in test [1] is 9.85%; in test [2], 12.8%; in test [3], 1.4%; in test [4] it was 8.25%; in test [5], 15.1%; in test [6], 0.1%.
For the compound `Nn1c(-c2ccccc2)nc2ccc(Br)cc2c1=O`, the growth inhibition is 0.95% in test [1]; 7.55% in test [2]; 18.5% in test [3]; 24.8% in test [4]; 7.95% in test [5]; 43.5% in test [6].
Take `O=C(Oc1cccc(O)c1)c1ccccc1`: the growth inhibition in test [1] was -7.25%; in test [2] it was 11%; in test [3], -9.15%; in test [4] it was -18.8%; in test [5], 19.9%; in test [6], -6.1%.
`Cc1cccc(C(=O)OCC2CCCO2)c1` (centres undefined): the growth inhibition in test [1] is -0.2%; in test [2], 11.7%; in test [3] it was 8.15%; in test [4], -22.6%; in test [5], 8.8%; in test [6], -3.4%.
Take `Clc1nn2cnnc2c2ncccc12`: the growth inhibition is 2.8% in test [1]; -0.45% in test [2]; 2.95% in test [3]; -13.3% in test [4]; 15.2% in test [5]; 16.4% in test [6].
Regarding `CCOC(=O)C(C)N1C(=O)c2ccccc2C1=O` (centres undefined), the growth inhibition in test [1] is 6.4%; in test [2], -20.4%; in test [3], -22%; in test [4], 13.3%; in test [5] it was 21.4%; in test [6], 0.55%.
Regarding `CC(c1cccc(O)c1)N(C)C` (centres undefined), the growth inhibition is 5.9% in test [1]; -2.2% in test [2]; 0.7% in test [3]; -10.4% in test [4]; 1.25% in test [5]; -3.85% in test [6].
On to `CCc1ccc2c(c1)C(=O)c1ccccc1C2=O`, for which the growth inhibition in test [1] was 4%; in test [2] it was 21.8%; in test [3], 11.1%; in test [4], -9.5%; in test [5], 25.7%; in test [6] it was 26.6%.
